These results are taken from PubChem BioAssay (EPA / NIEHS).

SMILES strings stand for the structures. Activity calls are given as the source filed them. How the source made its calls: active means hit-call score of the fitted dose curve at least 0.9, where 1 is the maximum; inactive means score below 0.9.

Settings in all cases: mRNA level, 48 h; actives raise or lower the signal
Read-out in experiment [1]: Tumor necrosis factor receptor superfamily member 6 (Homo sapiens) (UniProt P25445)
In words: LTEA_HepaRG_FAS: Life Technologies and Expression Analysis (LTEA) Assay for Fas cell surface death receptor (FAS) using HepaRG (AID 2283447). The procedure, abridged:
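FAS transcript level was measured by TaqMan qRT-PCR against three housekeeping genes after 48 h chemical exposure. Cells were HepaRG, 0.5% DMSO vehicle, with a top concentration of 100 uM and half-log dilutions over eight points, in duplicate.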

Read-out in experiment [2]: Fatty acid synthase (Homo sapiens) (UniProt P49327)
In words: LTEA_HepaRG_FASN: Life Technologies and Expression Analysis (LTEA) Assay for Fatty Acid Synthase (FASN) using HepaRG (AID 2283448). The method, boiled down: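 In human HepaRG cultures, 48 h chemical exposure (up to 100 uM, 0.5% DMSO) preceded TaqMan qRT-PCR of FASN.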

Read-out in experiment [3]: Cyclin Dependent Kinase Inhibitor 1A (CDKN1A), CDKN1A (gene 1026)
Nature of the experiment: LTEA_HepaRG_CDKN1A: Life Technologies and Expression Analysis (LTEA) Assay for Cyclin Dependent Kinase Inhibitor 1A (CDKN1A) using HepaRG (AID 2283450). The procedure, abridged: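 Differentiated HepaRG cells in serum-free induction medium, exposed 48 h in duplicate to eight half-log concentrations up to 100 uM in 0.5% DMSO. mRNA measured by TaqMan qRT-PCR, normalized to ACTB, GAPDH, POLR2A; bidirectional fit versus DMSO.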

Read-out in experiment [4]: catalase (CAT), CAT (gene 847)
In words: LTEA_HepaRG_CAT: Life Technologies and Expression Analysis (LTEA) Assay for catalase (CAT) using HepaRG (AID 2283452).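 On AC50: TaqMan qRT-PCR signal normalized to ACTB GAPDH and POLR2A housekeeping genes.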 The method, boiled down:
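Expression of CAT was quantified by TaqMan qRT-PCR with ACTB/GAPDH/POLR2A normalization after 48 h chemical exposure of HepaRG. Eight-point half-log series, top 100 uM, in 0.5% DMSO; gain or loss fitted against vehicle.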

Read-out in experiment [5]: flavin-containing dimethylaniline monooxygenases 3 (FMO3), FMO3 (gene 2328)
Nature of the experiment: LTEA_HepaRG_FMO3: Life Technologies and Expression Analysis (LTEA) Assay for flavin-containing dimethylaniline monooxygenases 3 (FMO3) using HepaRG (AID 2283453). The method, boiled down: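 Eight-point concentration-response in serum-free HepaRG cultures (top 100 uM, 0.5% DMSO, 48 h). Read-out: FMO3 mRNA level normalized to three endogenous control genes, fitted bidirectionally versus vehicle.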

Read-out in experiment [6]: Cytochrome P450 (CYP1A1), CYP1A1 (gene 1543)
Nature of the experiment: LTEA_HepaRG_CYP1A1: Life Technologies and Expression Analysis (LTEA) Assay for Cytochrome P450 (CYP1A1) using HepaRG (AID 2283454). The procedure, abridged: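 Differentiated human HepaRG cells, after 48 h plating, exposed in duplicate for 48 h in serum-free induction medium to 8 half-log concentrations up to 100 uM in 0.5% DMSO. CYP1A1 mRNA by qRT-PCR, normalized to ACTB/GAPDH/POLR2A; bidirectional fit versus DMSO.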

Read-out in experiment [7]: Forkhead box O1 (FOXO1), FOXO1 (gene 2308)
In words: LTEA_HepaRG_FOXO1: Life Technologies and Expression Analysis (LTEA) Assay for Forkhead box O1 (FOXO1) using HepaRG (AID 2283456). The method, boiled down:
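FOXO1 transcript quantified by qRT-PCR after 48 h chemical exposure (top 100 uM, half-log steps, 0.5% DMSO) of HepaRG cells, housekeeping-normalized (ACTB/GAPDH/POLR2A). Changes fitted in both directions relative to vehicle.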

Read-out in experiment [8]: growth arrest and DNA damage 45 (GADD45A), GADD45A (gene 1647)
Nature of the experiment: LTEA_HepaRG_GADD45A: Life Technologies and Expression Analysis (LTEA) Assay for growth arrest and DNA damage 45 (GADD45A) using HepaRG (AID 2283458). The method, boiled down:
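Eight-point concentration-response in HepaRG cells: 48 h chemical exposure, 0.5% DMSO vehicle, top dose 100 uM. Normalized qRT-PCR mRNA readout with bidirectional fitting relative to DMSO.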

Read-out in experiment [9]: Forkhead box O3 (FOXO3), FOXO3 (gene 2309)
In words: LTEA_HepaRG_FOXO3: Life Technologies and Expression Analysis (LTEA) Assay for Forkhead box O3 (FOXO3) using HepaRG (AID 2283459). The method, boiled down: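 FOXO3 transcript measured by qRT-PCR (normalized to ACTB, GAPDH, POLR2A) after 48 h exposure of HepaRG cells in serum-free induction medium. Duplicates, eight half-log concentrations up to 100 uM, 0.5% DMSO; gain or loss fitted against DMSO.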

Read-out in experiment [10]: ABC Transporter (ABCB1), ABCB1 (gene 5243)
Nature of the experiment: LTEA_HepaRG_ABCB1: Life Technologies and Expression Analysis (LTEA) Assay for ABC Transporter (ABCB1) using HepaRG (AID 2283460). The procedure, abridged:
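ABCB1 transcript level measured by TaqMan qRT-PCR against three housekeeping genes after 48 h chemical exposure of differentiated HepaRG cells. Top concentration 100 uM, half-log steps, eight points, 0.5% DMSO vehicle; bidirectional fit relative to DMSO.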

Read-out in experiment [11]: growth arrest and DNA damage 45 (GADD45B), GADD45B (gene 4616)
In words: LTEA_HepaRG_GADD45B: Life Technologies and Expression Analysis (LTEA) Assay for growth arrest and DNA damage 45 (GADD45B) using HepaRG (AID 2283461). The method, boiled down: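 Differentiated human HepaRG cells in serum-free induction medium exposed 48 h in duplicate to eight concentrations, top 100 uM, half-log steps, 0.5% DMSO. GADD45B mRNA by TaqMan qRT-PCR, normalized to ACTB, GAPDH, POLR2A; bidirectional fit versus DMSO.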

Read-out in experiment [12]: ABC Transporter (ABCC3), ABCC3 (gene 8714)
In words: LTEA_HepaRG_ABCC3: Life Technologies and Expression Analysis (LTEA) Assay for ABC Transporter (ABCC3) using HepaRG (AID 2283462). The procedure, abridged:
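Differentiated human HepaRG cells exposed 48 h in serum-free induction medium, 0.5% DMSO vehicle, 8-point half-log series to 100 uM in duplicate. ABCC3 mRNA by qRT-PCR, normalised to ACTB, GAPDH, POLR2A; bidirectional fit vs DMSO.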

Read-out in experiment [13]: ABC Transporter (ABCB11), ABCB11 (gene 8647)
In words: LTEA_HepaRG_ABCB11: Life Technologies and Expression Analysis (LTEA) Assay for ABC Transporter (ABCB11) using HepaRG (AID 2283463). The procedure, abridged: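 ABCB11 transcript levels quantified by TaqMan qRT-PCR against three housekeeping genes after 48 h chemical exposure of HepaRG cultures. Concentrations up to 100 uM in half-log steps, 0.5% DMSO vehicle; both induction and suppression scored.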

Read-out in experiment [14]: ABC Transporter (ABCC2), ABCC2 (gene 1244)
Nature of the experiment: LTEA_HepaRG_ABCC2: Life Technologies and Expression Analysis (LTEA) Assay for ABC Transporter (ABCC2) using HepaRG (AID 2283464). The procedure, abridged:
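Differentiated HepaRG cells in serum-free induction medium exposed 48 h to eight half-log concentrations up to 100 uM, 0.5% DMSO, in duplicate. ABCC2 mRNA measured by qRT-PCR (TaqMan, Fluidigm), normalized to ACTB, GAPDH and POLR2A. Fitted in both directions against DMSO.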

Read-out in experiment [15]: Broad substrate specificity ATP-binding cassette transporter ABCG2 (Homo sapiens) (UniProt Q9UNQ0)
Nature of the experiment: LTEA_HepaRG_ABCG2: Life Technologies and Expression Analysis (LTEA) Assay for ABC Transporter (ABCG2) using HepaRG (AID 2283465). The procedure, abridged:
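ABCG2 transcript was quantified by TaqMan qRT-PCR against three housekeeping genes in HepaRG cells. Cells were treated in duplicate for 48 h across an 8-point half-log series up to 100 uM, with 0.5% DMSO vehicle. Gain or loss versus DMSO was fit.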

Read-out in experiment [16]: ATP-citrate lyase (ACLY), ACLY (gene 47)
Nature of the experiment: LTEA_HepaRG_ACLY: Life Technologies and Expression Analysis (LTEA) Assay for ATP-citrate lyase (ACLY) using HepaRG (AID 2283466). The procedure, abridged: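 ACLY mRNA quantified by qRT-PCR on Fluidigm arrays against three housekeeping genes, after 48 h chemical treatment of HepaRG cells (top concentration 100 uM, half-log steps, 0.5% DMSO vehicle). Up- or down-regulation fitted relative to DMSO.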

Read-out in experiment [17]: Cyclin D2 (CCND2), CCND2 (gene 894)
Nature of the experiment: LTEA_HepaRG_CCND2: Life Technologies and Expression Analysis (LTEA) Assay for Cyclin D2 (CCND2) using HepaRG (AID 2283449). The method, boiled down:
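CCND2 transcript levels, quantified by qRT-PCR and normalised to three housekeeping genes, were fitted bidirectionally against 0.5% DMSO. HepaRG cultures were dosed 48 h in duplicate with an 8-point half-log series up to 100 uM.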

Sequence of Fatty acid synthase (Homo sapiens) (P49327 whole entry, looked up): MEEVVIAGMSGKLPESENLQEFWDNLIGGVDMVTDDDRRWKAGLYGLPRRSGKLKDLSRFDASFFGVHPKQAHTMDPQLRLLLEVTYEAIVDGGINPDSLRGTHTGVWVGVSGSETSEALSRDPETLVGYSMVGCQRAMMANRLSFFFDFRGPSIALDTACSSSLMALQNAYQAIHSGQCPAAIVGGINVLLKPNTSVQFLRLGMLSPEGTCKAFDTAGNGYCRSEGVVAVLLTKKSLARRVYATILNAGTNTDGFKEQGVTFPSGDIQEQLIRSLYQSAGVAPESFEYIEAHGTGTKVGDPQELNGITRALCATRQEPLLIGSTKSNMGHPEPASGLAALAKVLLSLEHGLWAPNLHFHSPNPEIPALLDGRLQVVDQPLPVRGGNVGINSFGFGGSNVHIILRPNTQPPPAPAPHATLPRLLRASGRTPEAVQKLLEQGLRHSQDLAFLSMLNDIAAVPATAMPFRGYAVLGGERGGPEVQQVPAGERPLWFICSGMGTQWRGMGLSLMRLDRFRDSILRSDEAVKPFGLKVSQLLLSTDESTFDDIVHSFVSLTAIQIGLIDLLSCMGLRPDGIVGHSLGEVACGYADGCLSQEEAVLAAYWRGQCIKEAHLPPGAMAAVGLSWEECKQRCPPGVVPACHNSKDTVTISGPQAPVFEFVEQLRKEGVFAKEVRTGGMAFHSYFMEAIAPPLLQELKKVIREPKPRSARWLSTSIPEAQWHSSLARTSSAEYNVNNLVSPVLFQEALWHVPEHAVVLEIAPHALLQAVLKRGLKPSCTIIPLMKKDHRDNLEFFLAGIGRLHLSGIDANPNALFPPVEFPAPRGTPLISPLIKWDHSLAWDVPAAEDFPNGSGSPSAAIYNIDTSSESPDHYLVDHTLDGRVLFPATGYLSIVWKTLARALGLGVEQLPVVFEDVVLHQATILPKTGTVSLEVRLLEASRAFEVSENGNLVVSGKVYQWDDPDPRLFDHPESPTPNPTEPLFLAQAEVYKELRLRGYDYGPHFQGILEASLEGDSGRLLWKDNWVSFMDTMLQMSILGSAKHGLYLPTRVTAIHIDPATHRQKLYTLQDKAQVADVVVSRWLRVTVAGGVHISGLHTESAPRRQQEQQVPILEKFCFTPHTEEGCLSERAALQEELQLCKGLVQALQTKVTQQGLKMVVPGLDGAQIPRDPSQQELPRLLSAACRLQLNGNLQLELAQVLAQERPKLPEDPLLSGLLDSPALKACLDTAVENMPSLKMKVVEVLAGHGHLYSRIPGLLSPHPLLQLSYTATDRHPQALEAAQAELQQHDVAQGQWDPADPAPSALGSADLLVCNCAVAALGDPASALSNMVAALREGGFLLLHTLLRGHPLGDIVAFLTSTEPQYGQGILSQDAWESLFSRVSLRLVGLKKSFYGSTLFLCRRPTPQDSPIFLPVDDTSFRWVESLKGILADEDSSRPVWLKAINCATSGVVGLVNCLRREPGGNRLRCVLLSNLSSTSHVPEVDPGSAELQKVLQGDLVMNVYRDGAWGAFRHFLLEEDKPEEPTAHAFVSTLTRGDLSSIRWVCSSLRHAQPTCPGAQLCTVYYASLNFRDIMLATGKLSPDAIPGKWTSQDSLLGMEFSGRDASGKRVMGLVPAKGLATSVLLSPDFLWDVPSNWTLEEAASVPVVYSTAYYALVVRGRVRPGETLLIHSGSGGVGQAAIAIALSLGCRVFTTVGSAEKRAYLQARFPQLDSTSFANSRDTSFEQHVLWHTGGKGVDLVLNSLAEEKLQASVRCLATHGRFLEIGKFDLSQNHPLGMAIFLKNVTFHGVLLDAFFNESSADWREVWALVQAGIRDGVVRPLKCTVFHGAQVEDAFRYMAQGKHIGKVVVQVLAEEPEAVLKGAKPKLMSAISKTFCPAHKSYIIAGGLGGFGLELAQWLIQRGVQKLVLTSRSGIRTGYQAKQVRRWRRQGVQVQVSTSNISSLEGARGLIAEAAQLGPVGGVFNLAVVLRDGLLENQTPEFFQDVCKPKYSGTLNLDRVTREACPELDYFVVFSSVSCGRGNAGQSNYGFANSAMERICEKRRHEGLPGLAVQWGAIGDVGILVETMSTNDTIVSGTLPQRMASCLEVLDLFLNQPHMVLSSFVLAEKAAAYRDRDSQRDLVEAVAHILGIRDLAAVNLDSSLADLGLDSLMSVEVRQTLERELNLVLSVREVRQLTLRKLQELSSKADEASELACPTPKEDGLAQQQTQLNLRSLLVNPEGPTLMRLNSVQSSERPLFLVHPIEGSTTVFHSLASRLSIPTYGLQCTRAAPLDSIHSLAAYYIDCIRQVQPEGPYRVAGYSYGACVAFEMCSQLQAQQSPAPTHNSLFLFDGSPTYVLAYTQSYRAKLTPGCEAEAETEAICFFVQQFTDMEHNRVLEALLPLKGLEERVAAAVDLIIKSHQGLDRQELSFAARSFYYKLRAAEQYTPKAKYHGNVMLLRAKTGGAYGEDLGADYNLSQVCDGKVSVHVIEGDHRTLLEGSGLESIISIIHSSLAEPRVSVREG
Sequence of Broad substrate specificity ATP-binding cassette transporter ABCG2 (Homo sapiens) (Q9UNQ0 whole entry, looked up): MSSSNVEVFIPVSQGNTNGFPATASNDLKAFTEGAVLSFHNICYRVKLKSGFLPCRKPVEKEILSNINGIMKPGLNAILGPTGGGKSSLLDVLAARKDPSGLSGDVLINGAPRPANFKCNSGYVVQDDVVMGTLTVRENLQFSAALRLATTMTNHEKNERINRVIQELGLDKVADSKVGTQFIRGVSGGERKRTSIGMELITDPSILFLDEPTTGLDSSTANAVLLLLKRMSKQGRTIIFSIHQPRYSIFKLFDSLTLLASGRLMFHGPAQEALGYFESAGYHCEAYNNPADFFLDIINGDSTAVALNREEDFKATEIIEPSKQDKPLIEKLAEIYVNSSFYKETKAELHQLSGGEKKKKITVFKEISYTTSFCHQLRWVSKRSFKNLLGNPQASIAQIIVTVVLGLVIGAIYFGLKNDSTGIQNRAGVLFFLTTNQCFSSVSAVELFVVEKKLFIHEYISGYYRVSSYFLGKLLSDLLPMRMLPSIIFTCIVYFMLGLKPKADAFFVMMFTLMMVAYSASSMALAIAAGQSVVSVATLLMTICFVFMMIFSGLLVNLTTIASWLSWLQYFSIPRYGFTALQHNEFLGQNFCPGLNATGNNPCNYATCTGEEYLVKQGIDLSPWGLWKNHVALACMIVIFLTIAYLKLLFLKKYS

For `NCC1(Cc2noc(=O)[nH]2)CCCCC1`, the compound was classed as inactive in experiment [1], in experiment [2], in [3], in [4], in experiment [5] and in experiment [7]. Further, the call in experiment [8], in [9], in [10], in experiment [11], in experiment [12] and in [13] was inactive. Also, the result in experiment [14], in experiment [15] and in experiment [16] was inactive. Moreover, the AC50 in experiment [6] is 73.3 µM (active).
For the compound `CCCCN(CCCC)CCCC`, the call in experiment [1], in experiment [2], in experiment [17], in experiment [3], in [4] and in experiment [5] was inactive. For the same compound, the outcome in experiment [6], in experiment [7], in [8], in experiment [9], in experiment [10] and in [11] was inactive. Moreover, the compound was called inactive in [12], in experiment [13], in [15] and in [16].
For the compound `Oc1ccc2ccccc2c1N=Nc1ccccc1`, the outcome in experiment [1], in [17], in [3], in experiment [7], in [8] and in [10] was inactive. For the same compound, the compound was called inactive in experiment [12], in [14] and in experiment [16]. Moreover, the AC50 was 1.16 µM (active) in experiment [2]; 9.92 µM (active) in experiment [4]; 10.4 µM (active) in experiment [5]; 0.14 µM (active) in experiment [6]; 7.86 µM (active) in experiment [9]; 31 µM (active) in [11]. Also, in experiment [15], the AC50 is 30.3 µM (active).
